Holding throughout (experiment): NCI-60 one-dose screen, 48 h (100 = growth as untreated, 0 = no growth, -100 = all killed)
Experiment [1] deals with SR leukemia. Conditions: 10 µM unless noted.
Experiment [2] relates to RPMI-8226 leukemia. Conditions: 10 µM unless noted.
Experiment [3] concerns OVCAR-8 ovarian. As to conditions: 10 µM unless noted.
Experiment [4] concerns OVCAR-5 ovarian. Conditions: 10 µM unless noted.
The subject of experiment [5] is OVCAR-4 ovarian. Conditions: 10 µM unless noted.
In experiment [6] the test system is SK-OV-3 ovarian. As to conditions: 10 µM unless noted.
Experiment [7] concerns IGROV1 ovarian. Conditions: 10 µM unless noted.
Experiment [8] has as its system OVCAR-3 ovarian. Conditions: 10 µM unless noted.
The test system of experiment [9] is HS 578T breast. Conditions: 10 µM.
Experiment [10] concerns NCI/ADR-RES ovarian. Conditions: 10 µM unless noted.
Experiment [11] relates to T-47D breast. Conditions: 10 µM unless noted.
Experiment [12] relates to BT-549 breast. As to conditions: 10 µM unless noted.
Experiment [13] has as its system MDA-MB-435 melanoma. Conditions: 10 µM unless noted.
Experiment [14] concerns SW-620 colon. Conditions: 10 µM unless noted.
In experiment [15] the test system is MCF7 breast. As to conditions: 10 µM unless noted.
Experiment [16] has as its system HCT-116 colon. Conditions: 10 µM unless noted.
For experiment [17], the system named is HCC-2998 colon. Conditions: 10 µM.
The test system of experiment [18] is KM12 colon. Conditions: 10 µM unless noted.

Here are results for nine molecules from PubChem BioAssay (NCI).

Compounds without any hit were thinned out: in the full panel of roughly 83,000, 20% have a hit.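 Cell lines were cultured in 96-well plates, exposed to a single compound concentration, and assessed for percent growth 48 hours later.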 Values without a mark were called inactive. Activity calls are given as the source filed them. Rule for the calls: active = growth percent below 10; inactive = the rest.

For `Cc1cc2c(-c3nc4ccccn4c3NC3CCCCC3)c(O)c(O)cc2c(O)c1-c1c(C)cc2c(-c3nc4ccccn4c3NC3CCCCC3)c(O)c(O)cc2c1O`, the growth in experiment [1] was 25.8%; in experiment [2], 31.6%; in experiment [3] it was 34.4%; in [4], 33.7%; in [5], 27.4%; in experiment [6] it was 41.5%. The growth in experiment [7] was 36.2%; in experiment [8], 32.4%; in experiment [9], 21.9%; in experiment [10] it was 71.9%; in experiment [11], 11.9%; in experiment [12], 30.1%. The growth was 27.5% in [13]; 28.9% in experiment [14]; 43% in experiment [15]; 14.2% in experiment [16]; 46.2% in [17]; 29.6% in [18].
As for `CC1(C=O)NC(=O)NC1=O` (stereo unspecified), the growth in experiment [1] was 96.6%; in [2], 109%; in experiment [3] it was 94.9%; in [4] it was 101%; in experiment [5], 110%; in experiment [6], 81.9%. Besides, the growth in experiment [7] is 111%; in [8], 115%; in experiment [9], 104%; in experiment [10], 107%; in experiment [11], 95.2%; in experiment [12], 91.4%. In addition, the growth in [13] was 111%; in [14], 101%; in [15] it was 95.6%; in [16], 90.5%; in experiment [17] it was 94.7%; in experiment [18] it was 108%.
For `O=C(CNc1nc2ccccc2s1)Nc1ccc(-c2nc3ccccc3s2)cc1`, the growth in [1] was 91.3%; in experiment [2], 107%; in experiment [3], 102%; in experiment [4], 98.4%; in [5], 102%; in experiment [6], 107%. Further, the growth in experiment [7] was 66.6%; in experiment [8], 98%; in experiment [9], 100%; in [10] it was 102%; in experiment [11], 73.9%; in [12] it was 106%. The growth in [13] was 109%; in experiment [14] it was 109%; in [15], 24.8%; in experiment [16] it was 98.9%; in experiment [17] it was 92.1%; in experiment [18], 99.2%.
Consider `COc1cc(C(=O)NNC(=O)c2ccc(NC(=O)CCl)cc2)cc(OC)c1OC`, for which the growth in experiment [1] was 45.8%; in [2], 97.8%; in experiment [3], 82.2%; in experiment [4], 170%; in experiment [5], 88.4%; in experiment [6] it was 99.1%. Further, the growth in [7] was 75.1%; in experiment [8] it was 62.4%; in [9] it was 90.5%; in [10] it was 102%; in experiment [11] it was 64.3%; in [12], 66.8%. Moreover, the growth is 92.5% in [13]; 65.5% in experiment [14]; 61.8% in experiment [15]; 44.5% in experiment [16]; 88.7% in [17].
Consider `COc1cc(NC2CCC(=O)N2c2ccc(Cl)cc2Cl)cc(OC)c1OC` (stereo unspecified), for which the growth in experiment [1] is 95.6%; in experiment [2], 102%; in experiment [3] it was 103%; in experiment [4], 99.5%; in experiment [5], 101%; in experiment [6], 102%. Also, the growth in experiment [7] is 105%; in [8] it was 101%; in [9], 102%; in experiment [10], 99.5%; in [11], 98.3%; in [12], 109%. In addition, the growth was 94.9% in experiment [13]; 96.8% in experiment [14]; 96.6% in experiment [15]; 97.1% in [16]; 95.7% in experiment [17]; 97.7% in experiment [18].
On to `CCCCn1c(C)nc2cc(Nc3nc(N4CCCCC4)nc4nc[nH]c34)ccc21`, for which the growth in [1] was 31.2%; in experiment [2], 40.3%; in experiment [3] it was 30.1%; in experiment [4] it was 50.1%; in experiment [5], 19%; in experiment [6], 66.5%. Also, the growth is 30.8% in experiment [7]; 37.7% in [8]; 43.8% in experiment [9]; 35% in experiment [10]; 6.78% (active) in [11]; 18% in experiment [12]. Moreover, the growth in [13] was 37.4%; in experiment [14] it was 79%; in experiment [15] it was 32.5%; in [16], 48.8%; in experiment [17] it was 66.2%; in experiment [18] it was 38.1%.
For the molecule `Cc1cc(O)cc(-c2c(-c3ccnc(-c4cccnc4)c3)cnn2C)c1`, the growth in [1] was 42.2%; in experiment [2], 51.1%; in experiment [3], 73.5%; in [4], 54.9%; in experiment [5] it was 60.9%; in experiment [6], 69.3%. The growth was 58.8% in experiment [7]; 79.4% in [8]; 58.9% in experiment [9]; 67.2% in experiment [10]; 29.3% in experiment [11]; 75.1% in experiment [12]. The growth in [13] is 61.9%; in experiment [14], 83.4%; in experiment [15], 43.5%; in experiment [16], 71.9%; in experiment [17], 88.2%; in experiment [18], 68.6%.
Regarding `Cc1cc(NCC(=O)Nc2ccc(-c3nc4ccccc4s3)cc2)no1`, the growth in [1] was 69.9%; in [2], 98.4%; in experiment [3], 96.4%; in experiment [4], 119%; in experiment [5] it was 111%; in experiment [6], 120%. In addition, the growth in experiment [7] was 88.5%; in experiment [8] it was 99.3%; in experiment [9], 101%; in experiment [10] it was 103%; in experiment [11] it was 80.3%; in experiment [12], 94.7%. The growth in [13] was 104%; in experiment [14], 113%; in experiment [15], 35.9%; in experiment [16] it was 90.7%; in experiment [17], 99.2%; in [18], 102%.
`CCCCn1c(C)nc2ccc(Nc3nc(N4CCN(C)CC4)nc4nc[nH]c34)cc21`: the growth in experiment [1] is 84%; in experiment [2], 88.2%; in experiment [3] it was 91.8%; in [4], 95.6%; in experiment [5] it was 97.8%; in [6] it was 104%. Moreover, the growth in experiment [7] is 94.1%; in experiment [8], 99.2%; in experiment [9] it was 86.8%; in experiment [10] it was 104%; in experiment [11], 80.3%; in [12] it was 97.5%. For the same molecule, the growth in experiment [13] is 94.3%; in experiment [14], 91.8%; in [15] it was 83%; in [16], 75.8%; in experiment [17], 83.6%; in experiment [18], 93.6%.
